Reference: PubChem BioAssay (Tox21)
Where “and” joins values, the source holds several entries; their conditions need not be identical. Equal entries are not always repeated. Inconclusive results are not listed. A call without a number means that no potency is given here. Calls of active or inactive are those of the source. Unless noted, calls follow the shape of the dose curve; as a rule, active = well fitted curve in the direction sought with a large enough effect in the repeat runs; inconclusive = weak or mixed curves; inactive = no such curve, though single readings can be large; an effect the other way counts as inactive or inconclusive.

What was measured:
[1] = qHTS assay to identify aromatase inhibitors - cell viability counter screen (AID 743084);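 also: cells stimulated with testosterone during compound exposure; nearly all actives have a fitted effect of over 55% in size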
[2] = qHTS assay to identify small molecule that activate the aryl hydrocarbon receptor (AhR) signaling pathway - cell viability counter screen (AID 743086); also: nearly all actives have a fitted effect of over 45% in size; also: potency is read from the fitted curve at half-maximal effect
Outline: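 Cytotoxicity counter screen: CellTiter-Fluor signal (30 min, 37 C) in 4000 HepG2 cells/well carrying the DRE-luciferase reporter, following 24 h compound exposure at 37 C.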

[3] = qHTS assay to identify small molecule antagonists of the peroxisome proliferator-activated receptor gamma (PPARg) signaling pathway - cell viability counter screen (AID 743194); also: nearly all actives have a fitted effect of over 55% in size
Outline: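 Viability was measured as CellTiter-Glo luminescence in GeneBLAzer PPARg UAS-bla HEK293H cells. These cells had been exposed 17 h at 37 C to compounds together with rosiglitazone at 50 nM final, with the beta-lactamase readout taken in the same wells.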

[4] = qHTS assay for small molecule agonists of the antioxidant response element (ARE) signaling pathway - cell viability counter screen (AID 743203; calls by dose curve; also: nearly all actives have a fitted effect of over 55% in size)
Outline: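 CellSensor ARE-bla HepG2 cells, 2,000 per well, rested 5 hrs at 37C/5% CO2, then exposed to compound in DMSO for 16 hrs; viability read as CellTiter-Glo luminescence after 30 min at room temperature, in the reporter wells.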

[5] = qHTS assay for small molecule activators of the heat shock response signaling pathway - cell viability counter screen (AID 743209); also: nearly all actives have a fitted effect of over 50% in size
Outline: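 CellSensor HSE-bla HeLa cells, plated overnight at 37 C/5% CO2, were exposed to compounds in DMSO for 5 h at 37 C. Viability was then read in the same wells by CellTiter-Glo luminescence after 30 min at room temperature.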

[6] = qHTS assay to identify small molecule agonists of the peroxisome proliferator-activated receptor delta (PPARd) signaling pathway - cell viability counter screen (AID 743211); also: nearly all actives have a fitted effect of over 55% in size
Outline: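 PPARd-bla HEK293H cells (UAS-beta-lactamase reporter) were treated with compounds for 17 h at 37 C. Viability was then read in the same wells by CellTiter-Glo luminescence after 30 min at room temperature.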

[7] = biological target: Peroxisome proliferator-activated receptor delta (Homo sapiens) (UniProt Q03181); test: qHTS assay to identify small molecule agonists of the peroxisome proliferator-activated receptor delta (PPARd) signaling pathway (AID 743212; calls by dose curve)
Sequence of Peroxisome proliferator-activated receptor delta (Homo sapiens) (Q03181 whole entry, looked up): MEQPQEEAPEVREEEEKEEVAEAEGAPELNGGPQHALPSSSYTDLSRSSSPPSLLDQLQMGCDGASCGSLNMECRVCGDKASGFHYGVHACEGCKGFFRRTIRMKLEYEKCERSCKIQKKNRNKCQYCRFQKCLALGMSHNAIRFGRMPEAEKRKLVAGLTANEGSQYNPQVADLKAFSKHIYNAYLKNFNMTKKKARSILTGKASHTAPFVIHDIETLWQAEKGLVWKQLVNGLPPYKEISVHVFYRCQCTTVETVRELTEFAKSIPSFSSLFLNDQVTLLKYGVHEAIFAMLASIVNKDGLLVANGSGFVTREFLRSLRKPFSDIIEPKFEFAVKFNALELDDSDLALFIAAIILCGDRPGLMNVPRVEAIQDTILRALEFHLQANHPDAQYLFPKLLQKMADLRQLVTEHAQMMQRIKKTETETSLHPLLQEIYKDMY
Outline: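 HEK293H UAS-bla reporter cells, human PPARd system; compounds delivered in DMSO after 5 h plating, then at 37 C. Beta-lactamase FRET read, 2 h RT substrate step.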

[8] = biological target: Peroxisome proliferator-activated receptor delta (Homo sapiens) (UniProt Q03181); test: qHTS assay to identify small molecule antagonists of the peroxisome proliferator-activated receptor delta (PPARd) signaling pathway (AID 743215; active = well fitted inhibition curve with a large enough effect in the signal ratio in the repeat runs, not every such curve was filed as active; the % refers to the signal ratio;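 also: cells stimulated with agonist L165041 at 300 nM final during compound exposure; series mostly up to about 62 µM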)
Outline: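 PPARd UAS-bla HEK293H cells were pre-incubated 5 h at 37 C, then given test compounds in DMSO plus agonist L165041 (300 nM final). After 17 h at 37 C, beta-lactamase FRET substrate was added; fluorescence read after 2 h at room temperature.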

[9] = qHTS assay to identify small molecule agonists of the farnesoid-X-receptor (FXR) signaling pathway - cell viability counter screen (AID 743218); also: nearly all actives have a fitted effect of over 45% in size
Outline: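 FXR-UAS-bla HEK 293T cells, plated 5 h at 37 C, were exposed to compounds for 16 h at 37 C. CellTiter-Glo was then added to the same wells as the bla readout; luminescence read after 30 min at room temperature.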

[10] = qHTS assay to identify small molecule antagonists of the farnesoid-X-receptor (FXR) signaling pathway - cell viability counter screen (AID 743221; active = well fitted cell-killing curve with a large enough effect in the repeat runs, not every such curve was filed as active; also: nearly all actives have a fitted effect of over 50% in size)
Outline: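 FXR-UAS-bla HEK 293T cells were treated with test compounds plus chenodeoxycholic acid (50 uM final) for 16 h at 37 C. Cell viability in the same wells was then read as CellTiter-Glo luminescence after 30 min at room temperature.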

[11] = biological target: Peroxisome proliferator-activated receptor gamma (Homo sapiens) (UniProt P37231); test: qHTS assay to identify small molecule agonists of the peroxisome proliferator-activated receptor gamma (PPARg) signaling pathway (AID 743094; active = well fitted activation curve with a large enough effect in the signal ratio in the repeat runs, not every such curve was filed as active; the % refers to the signal ratio)
Sequence of Peroxisome proliferator-activated receptor gamma (Homo sapiens) (P37231 whole entry, looked up): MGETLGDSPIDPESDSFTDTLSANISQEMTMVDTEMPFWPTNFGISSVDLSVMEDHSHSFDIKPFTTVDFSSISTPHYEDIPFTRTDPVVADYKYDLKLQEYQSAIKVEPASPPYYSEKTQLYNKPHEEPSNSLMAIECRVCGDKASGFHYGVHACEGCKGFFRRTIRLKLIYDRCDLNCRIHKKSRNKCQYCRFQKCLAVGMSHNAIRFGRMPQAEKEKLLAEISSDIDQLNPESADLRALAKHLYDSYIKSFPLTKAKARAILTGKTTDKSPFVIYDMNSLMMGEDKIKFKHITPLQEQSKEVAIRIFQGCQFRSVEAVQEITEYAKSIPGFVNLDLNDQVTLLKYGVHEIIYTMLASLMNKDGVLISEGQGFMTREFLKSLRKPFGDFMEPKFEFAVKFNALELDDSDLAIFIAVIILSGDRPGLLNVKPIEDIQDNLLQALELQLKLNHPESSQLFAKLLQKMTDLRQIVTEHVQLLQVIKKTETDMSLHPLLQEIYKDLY
Outline: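 GeneBLAzer PPARg UAS-bla HEK293H cells carrying a stably integrated beta-lactamase reporter were pre-incubated 5 h at 37C, then exposed to compounds in DMSO for 17 h at 37C; LiveBLAzer B/G FRET substrate was added for 1 h at room temperature and fluorescence read.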

[12] = biological target: Peroxisome proliferator-activated receptor gamma (Homo sapiens) (UniProt P37231); test: qHTS assay to identify small molecule antagonists of the peroxisome proliferator-activated receptor gamma (PPARg) signaling pathway (AID 743191; calls by dose curve; also: series mostly up to about 63 µM; nearly all actives have a fitted effect of over 30% in size)
Outline: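 Beta-lactamase reporter under UAS control in HEK293H PPARg-bla cells; compound treatment 17 h at 37C. Read-out: fluorescence intensity after 1 h room-temperature incubation with LiveBLAzer B/G FRET substrate.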

[13] = qHTS assay to identify small molecule antagonists of the peroxisome proliferator-activated receptor delta (PPARd) signaling pathway - cell viability counter screen (AID 743213); also: nearly all actives have a fitted effect of over 50% in size
Outline: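 HEK293H cells with the PPARd UAS-bla reporter, co-treated 17 h at 37 C with compounds and L165041 (300 nM final), were lysed with CellTiter-Glo. Luminescence indicated viable cell content.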

[14] = biological target: Aryl hydrocarbon receptor (Homo sapiens) (UniProt P35869); test: qHTS assay to identify small molecule that activate the aryl hydrocarbon receptor (AhR) signaling pathway (AID 743085); also: nearly all actives have a fitted effect of over 15% in size; also: potency is read from the fitted curve at half-maximal effect;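 as to activation: HG2L7.5c1 human HepG2 liver cells with stably integrated DRE-driven firefly reporter; series mostly up to about 70 µM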
Sequence of Aryl hydrocarbon receptor (Homo sapiens) (P35869 whole entry, looked up): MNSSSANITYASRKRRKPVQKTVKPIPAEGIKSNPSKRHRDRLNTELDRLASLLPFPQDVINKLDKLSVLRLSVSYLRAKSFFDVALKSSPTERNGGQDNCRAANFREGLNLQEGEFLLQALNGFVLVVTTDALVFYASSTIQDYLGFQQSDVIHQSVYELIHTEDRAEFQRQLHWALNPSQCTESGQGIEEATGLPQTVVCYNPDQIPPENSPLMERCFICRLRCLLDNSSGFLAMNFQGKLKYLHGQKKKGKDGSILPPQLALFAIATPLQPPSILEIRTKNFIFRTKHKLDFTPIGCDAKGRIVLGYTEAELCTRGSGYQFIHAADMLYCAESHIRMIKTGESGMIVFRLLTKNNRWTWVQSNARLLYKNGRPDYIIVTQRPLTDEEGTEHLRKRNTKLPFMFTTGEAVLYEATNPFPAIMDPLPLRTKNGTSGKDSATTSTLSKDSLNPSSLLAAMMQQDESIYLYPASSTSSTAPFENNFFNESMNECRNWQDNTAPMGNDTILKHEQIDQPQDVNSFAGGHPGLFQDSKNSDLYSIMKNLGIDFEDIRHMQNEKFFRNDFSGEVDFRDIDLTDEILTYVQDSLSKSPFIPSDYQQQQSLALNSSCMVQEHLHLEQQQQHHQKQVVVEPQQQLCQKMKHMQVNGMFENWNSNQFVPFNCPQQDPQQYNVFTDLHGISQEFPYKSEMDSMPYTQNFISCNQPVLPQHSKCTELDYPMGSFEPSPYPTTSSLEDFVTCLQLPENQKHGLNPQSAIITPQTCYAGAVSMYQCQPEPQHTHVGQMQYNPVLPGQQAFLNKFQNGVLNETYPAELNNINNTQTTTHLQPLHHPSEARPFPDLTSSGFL
Outline: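 HepG2 cells (HG2L7.5c1) stably carrying a firefly luciferase reporter driven by 20 dioxin responsive elements were exposed to compound for 24 h at 37C after a 5 h settling period; luminescence rise (ONE-Glo) indicated activation.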

[15] = qHTS assay for small molecule agonists of the antioxidant response element (ARE) signaling pathway (AID 743202; active = well fitted activation curve with a large enough effect in the signal ratio in the repeat runs, not every such curve was filed as active; the % refers to the signal ratio; also: potency is read from the fitted curve at half-maximal effect)
Outline: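 An ARE-responsive beta-lactamase gene stably integrated in HepG2 cells serves as reporter. After 5 h plating and 16 h compound incubation at 37 C, fluorescence of the B/G FRET substrate was measured.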

[16] = qHTS assay for small molecule activators of the heat shock response signaling pathway (AID 743210; active = well fitted activation curve with a large enough effect in the signal ratio in the repeat runs, with a control signal flat, not every such curve was filed as active; the % refers to the signal ratio;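 also: HeLa cells with beta-lactamase reporter driven by heat shock elements; series mostly up to about 63 µM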)
Outline: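 In HSE-bla HeLa cells, 5 h compound incubation (37 C) precedes addition of LiveBLAzer B/G substrate; after 2.5 h at room temperature, fluorescence intensity indicates reporter induction.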

[17] = biological target: Vitamin D3 receptor (Homo sapiens) (UniProt P11473); test: qHTS assay to identify small molecule agonists of the vitamin D receptor (VDR) signaling pathway (AID 743222; calls by dose curve)
Sequence of Vitamin D3 receptor (Homo sapiens) (P11473 whole entry, looked up): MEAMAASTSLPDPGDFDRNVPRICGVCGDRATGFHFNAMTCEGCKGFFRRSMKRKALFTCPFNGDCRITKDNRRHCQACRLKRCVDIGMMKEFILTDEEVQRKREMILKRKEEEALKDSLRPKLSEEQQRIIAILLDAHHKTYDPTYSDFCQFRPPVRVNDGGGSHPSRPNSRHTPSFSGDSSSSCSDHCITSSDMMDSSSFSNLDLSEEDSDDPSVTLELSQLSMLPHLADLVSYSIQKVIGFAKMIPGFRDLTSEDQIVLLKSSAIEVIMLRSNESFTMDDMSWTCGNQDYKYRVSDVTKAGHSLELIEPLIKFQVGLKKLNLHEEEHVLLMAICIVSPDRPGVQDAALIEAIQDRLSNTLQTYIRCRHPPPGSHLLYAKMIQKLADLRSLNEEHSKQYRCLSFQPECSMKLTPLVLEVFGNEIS
Outline: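 VDR-bla cells were plated 4 h at 37C/5% CO2, then exposed to compounds in DMSO for 16 h. After LiveBLAzer B/G FRET substrate addition and 2 h at room temperature, beta-lactamase reporter fluorescence was read.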

[18] = biological target: Vitamin D3 receptor (Homo sapiens) (UniProt P11473); test: qHTS assay to identify small molecule antagonists of the vitamin D receptor (VDR) signaling pathway (AID 743223; active = well fitted inhibition curve with a large enough effect in the signal ratio in the repeat runs, not every such curve was filed as active; the % refers to the signal ratio)
Outline: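 VDR-bla cells were plated, incubated 4 h at 37C, then given compound and 1alpha,25-dihydroxyvitamin D3 (3 nM final). After 16 h at 37C, LiveBLAzer B/G FRET substrate was added for 2 h at room temperature and fluorescence read.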

[19] = biological target: Bile acid receptor (Homo sapiens) (UniProt Q96RI1); test: qHTS assay to identify small molecule antagonists of the farnesoid-X-receptor (FXR) signaling pathway (AID 743217; active = well fitted inhibition curve with a large enough effect in the signal ratio in the repeat runs, not every such curve was filed as active; the % refers to the signal ratio)
Sequence of Bile acid receptor (Homo sapiens) (Q96RI1 whole entry, looked up): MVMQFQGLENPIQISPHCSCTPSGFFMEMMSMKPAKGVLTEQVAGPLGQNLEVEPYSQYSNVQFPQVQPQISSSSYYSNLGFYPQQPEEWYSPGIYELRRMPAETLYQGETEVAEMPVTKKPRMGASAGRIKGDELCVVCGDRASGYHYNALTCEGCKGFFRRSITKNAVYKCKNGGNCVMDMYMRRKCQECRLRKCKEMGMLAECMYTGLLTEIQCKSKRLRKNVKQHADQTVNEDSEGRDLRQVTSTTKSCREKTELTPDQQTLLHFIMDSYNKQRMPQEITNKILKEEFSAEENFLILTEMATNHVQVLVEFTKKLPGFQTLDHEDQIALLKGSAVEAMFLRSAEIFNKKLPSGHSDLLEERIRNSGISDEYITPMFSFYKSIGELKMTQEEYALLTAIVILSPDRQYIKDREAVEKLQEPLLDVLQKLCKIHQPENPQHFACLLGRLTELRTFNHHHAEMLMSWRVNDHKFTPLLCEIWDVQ
Outline: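 FXR-UAS-bla HEK 293T cells pre-incubated 5 h at 37 °C, then exposed to compounds with chenodeoxycholic acid (50 uM final) for 16 h at 37 °C. Beta-lactamase reporter read by LiveBLAzer B/G FRET substrate fluorescence after 2 h at room temperature.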

[20] = biological target: Bile acid receptor (Homo sapiens) (UniProt Q96RI1); test: qHTS assay to identify small molecule agonists of the farnesoid-X-receptor (FXR) signaling pathway (AID 743220; active = well fitted activation curve with a large enough effect in the signal ratio in the repeat runs, not every such curve was filed as active; the % refers to the signal ratio)
Outline: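 Beta-lactamase reporter under UAS control in GeneBLAzer FXR HEK 293T cells (5000/well) measured with LiveBLAzer FRET substrate after 2 h at room temperature. Compound exposure lasted 16 h at 37C.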

Compound	Potency [1]	Potency [2]	Potency [3]	Potency [4]	Potency [5]	Potency [6]	outcome [7]	outcome [8]	Potency [9]	Potency [10]	outcome [11]	Potency [12]	Potency [13]	Potency [14]	Potency [15]	outcome [16]	outcome [17]	outcome [18]	Potency [19]	outcome [20]
C=C[C@H]1CN2CC[C@H]1C[C@H]2[C@H](O)c1ccnc2ccc(OC)cc12	inactive	inactive	inactive	inactive	inactive	inactive	inactive	inactive	inactive	inactive	–	–	–	–	–	–	–	–	–	–
c1ccc2c(c1)ccc1ncccc12	inactive	inactive	inactive	inactive	inactive	inactive	–	inactive	inactive	inactive	inactive	inactive	inactive	–	–	–	–	–	–	–
OCCNCCO	inactive	inactive	inactive	inactive	inactive	inactive	–	inactive	inactive	inactive	–	–	inactive	inactive	inactive	inactive	inactive	inactive	–	–
CCOC(=O)C(C)Oc1ccc(Oc2cnc3cc(Cl)ccc3n2)cc1 (centres undefined)	inactive	inactive	inactive	inactive	inactive	inactive	–	inactive	inactive	–	inactive	inactive	inactive	–	inactive	–	inactive	–	inactive	inactive
NCCOCCO	inactive	inactive	inactive	inactive	inactive	inactive	–	inactive	–	–	–	–	inactive	inactive	inactive	inactive	inactive	inactive	inactive	inactive
C=CCOC(=O)C(=C)C	–	inactive	inactive	inactive	inactive	inactive	inactive	inactive	–	–	–	–	inactive	–	inactive	inactive	inactive	inactive	–	–
C[C@]12CC[C@@H]3c4ccc(O)cc4CC[C@H]3[C@@H]1CC[C@@H]2O	inactive	inactive	inactive	inactive	–	inactive	inactive	inactive	inactive	–	–	–	inactive	inactive	–	inactive	inactive	inactive	–	–
Nc1ccc2c(O)cc(S(=O)(=O)O)cc2c1	inactive	9.7 µM (active)	inactive	inactive	–	inactive	inactive	inactive	inactive	inactive	–	–	inactive	inactive	–	inactive	–	–	–	–
Cc1ccc(C(C)(C)C)c(O)c1	–	inactive	inactive	inactive	inactive	inactive	–	–	inactive	inactive	inactive	inactive	inactive	inactive	inactive	inactive	inactive	inactive	inactive	inactive
c1ccc2c(c1)ccc1cc3c(ccc4ccccc43)cc12	inactive	inactive	inactive	inactive	–	inactive	–	inactive	inactive	inactive	–	–	inactive	958 nM (active) and 121 nM (active)	538 nM (active) and 959 nM (active)	inactive	–	–	inactive	inactive
C=C[C@H]1CN2CC[C@H]1C[C@@H]2[C@@H](O)c1ccnc2ccc(OC)cc12	inactive	inactive	inactive	inactive	–	inactive	–	inactive	–	inactive	–	–	inactive	–	inactive	–	–	–	–	–
